# Assay results: PubChem BioAssay (Tox21)
# Results filed as inconclusive are left out. Where a call stands in place of a potency, no number is given. The source made the active and inactive calls. Unless noted, calls come from the whole dose curve.
# Target: Thyrotropin-releasing hormone receptor (Homo sapiens) (UniProt P34981)
# Test: qHTS assay to identify small molecule antagonists of the thyrotropin-releasing hormone receptor (TRHR) signaling pathway (AID 1346877; active = well fitted inhibition curve with a large enough effect in the repeat runs, not every such curve was filed as active)
# Details: TRHR-HEK293, TRH-induced calcium fluorescence, antagonist mode; series mostly up to 51.3 µM
# How it was run: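 Screening used HEK293 cells engineered with TRHR, with a brief 5 min room-temperature compound exposure preceding addition of TRH to 1 nM. The read-out was kinetic calcium-dye fluorescence, concentration-response from 15 doses in triplicate.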
# Thyrotropin-releasing hormone receptor (Homo sapiens), sequence (P34981 whole entry, looked up): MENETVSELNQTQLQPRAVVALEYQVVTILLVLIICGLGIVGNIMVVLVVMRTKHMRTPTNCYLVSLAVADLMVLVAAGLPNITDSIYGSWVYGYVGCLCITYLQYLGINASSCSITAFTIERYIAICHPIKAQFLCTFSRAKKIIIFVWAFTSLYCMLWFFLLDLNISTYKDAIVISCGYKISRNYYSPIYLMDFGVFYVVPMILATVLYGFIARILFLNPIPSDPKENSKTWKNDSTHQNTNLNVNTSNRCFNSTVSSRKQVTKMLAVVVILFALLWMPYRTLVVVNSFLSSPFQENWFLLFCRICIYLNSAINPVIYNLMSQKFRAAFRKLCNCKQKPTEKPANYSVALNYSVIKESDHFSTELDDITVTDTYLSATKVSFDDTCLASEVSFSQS
row,Structure (SMILES),outcome
1,Cc1c(C)c2c(c(C)c1OC(=O)CCC(=O)OCCO)CC[C@@](C)(CCC[C@H](C)CCC[C@H](C)CCCC(C)C)O2,inactive
2,CN1CC(=O)N2[C@H](c3ccc4c(c3)OCO4)c3[nH]c4ccccc4c3C[C@@H]2C1=O,inactive
3,O=C=Nc1cccc(C(F)(F)F)c1,inactive
4,CC(CN(C)C)C(C)(O)Cc1ccc(Cl)cc1 (stereo not given),inactive
5,OC1(c2ccccc2)CCNCC1,inactive
6,COC(=O)C1=C(C)NC(C)=C(C(=O)O[C@@H]2CCCN(Cc3ccccc3)C2)[C@@H]1c1cccc([N+](=O)[O-])c1,inactive
7,CO/N=C(/C(=O)N[C@@H]1C(=O)N2C(C(=O)O)=C(COC(N)=O)CS[C@H]12)c1ccco1,inactive
8,CCCCCCCCCI,inactive
9,O=C1NC(=O)c2cc([N+](=O)[O-])ccc21,inactive
10,C[C@@]12CCC[C@H]1[C@@H]1CC[C@H]3C[C@@H](O)CC[C@]3(C)[C@H]1CC2,inactive
11,C=C(C)[C@@H]1CCC2=CCC[C@@H](C)[C@]2(C)C1,inactive
12,Cc1cccc(O)c1N,inactive
13,Cc1ccccc1N=C(N)Nc1ccccc1C,inactive
14,O[C@@H]1CO[C@H]2[C@@H]1OC[C@@H]2O,inactive
15,CCC(=O)OC,inactive
16,CC1CC(C)C(=O)C1=O (stereo not given),inactive
17,CC(C)(O)c1ccc(CNC(=O)c2cccnc2Oc2ccc3nonc3c2)cc1,inactive
18,NC1[C@H]2CN(c3nc4c(cc3F)c(=O)c(C(=O)O)cn4-c3ccc(F)cc3F)C[C@@H]12 (stereo not given in full),inactive
19,O=C(CCc1ccc(O)cc1)c1c(O)cc(O)cc1O,inactive
20,C[C@@H](O)[C@H]1C(=O)N2C(C(=O)O)=C([C@H]3CCCO3)S[C@H]12,inactive
21,O=C(OC(=O)c1ccccc1)c1ccccc1,inactive
22,C=CC(C)(CCC=C(C)C)OC(=O)CC(C)C (stereo not given),inactive
23,CC=C(Cl)Cl,inactive

# Target: Thyrotropin-releasing hormone receptor (Homo sapiens) (UniProt P34981)
# Test: qHTS assay to identify small molecule agonists of the thyrotropin-releasing hormone receptor (TRHR) signaling pathway (AID 1346891)
# Details: TRHR-HEK293 calcium fluorescence, agonist mode; series mostly up to 57.6 µM
# How it was run: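 Screening of agonists relied on calcium signalling in HEK293 cells expressing human TRHR: dye loading 2 h at 37 °C preceded compound addition and a 3-min fluorescence time course.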
row,Structure (SMILES),Potency
1,COC(=O)c1nc(Cl)c(Cl)nc1N,inactive
2,Cc1c(C)c2c(c(C)c1OC(=O)CCC(=O)OCCO)CC[C@@](C)(CCC[C@H](C)CCC[C@H](C)CCCC(C)C)O2,inactive
3,CN1CC(=O)N2[C@H](c3ccc4c(c3)OCO4)c3[nH]c4ccccc4c3C[C@@H]2C1=O,inactive
4,O=C=Nc1cccc(C(F)(F)F)c1,inactive
5,CC(CN(C)C)C(C)(O)Cc1ccc(Cl)cc1 (stereo not given),inactive
6,OC1(c2ccccc2)CCNCC1,inactive
7,CC(C)C[C@H](NC(=O)[C@H](CCc1ccccc1)NC(=O)CN1CCOCC1)C(=O)N[C@@H](Cc1ccccc1)C(=O)N[C@@H](CC(C)C)C(=O)[C@@]1(C)CO1,inactive
8,COC(=O)C1=C(C)NC(C)=C(C(=O)O[C@@H]2CCCN(Cc3ccccc3)C2)[C@@H]1c1cccc([N+](=O)[O-])c1,inactive
9,CO/N=C(/C(=O)N[C@@H]1C(=O)N2C(C(=O)O)=C(COC(N)=O)CS[C@H]12)c1ccco1,inactive
10,Oc1c(I)cc(I)c2cccnc12,inactive
11,OC[C@H]1O[C@@H](n2cnc3c(=S)nc[nH]c32)[C@H](O)[C@@H]1O,inactive
12,CCCCCCCCCI,inactive
13,O=C1NC(=O)c2cc([N+](=O)[O-])ccc21,inactive
14,C[C@@]12CCC[C@H]1[C@@H]1CC[C@H]3C[C@@H](O)CC[C@]3(C)[C@H]1CC2,inactive
15,O=C(O)c1cccc(-c2noc(-c3ccccc3F)n2)c1,inactive
16,C=C(C)[C@@H]1CCC2=CCC[C@@H](C)[C@]2(C)C1,inactive
17,Cc1cccc(O)c1N,inactive
18,Cc1ccccc1N=C(N)Nc1ccccc1C,inactive
19,CCC(=O)OC,inactive
20,CC1CC(C)C(=O)C1=O (stereo not given),inactive
21,CC(C)(O)c1ccc(CNC(=O)c2cccnc2Oc2ccc3nonc3c2)cc1,inactive
22,CC1=C(CC=O)C(C)(C)CCC1,inactive
23,O=C(CCc1ccc(O)cc1)c1c(O)cc(O)cc1O,inactive
24,C[C@@H](O)[C@H]1C(=O)N2C(C(=O)O)=C([C@H]3CCCO3)S[C@H]12,inactive
25,O=C(OC(=O)c1ccccc1)c1ccccc1,inactive
26,C=CC(C)(CCC=C(C)C)OC(=O)CC(C)C (stereo not given),inactive
27,CC=C(Cl)Cl,inactive

# Test system: not listed separately
# Test: Human pregnane X receptor (PXR) small molecule agonists, qHTS cell viability counter screen (AID 1346977; active = well fitted cell-killing curve with a large enough effect in the repeat runs; note: nearly all actives have a fitted effect of over 50% in size; note: potency is the fitted concentration of half-maximal effect)
# Details: PXR-Luc HepG2 viability, CellTiter-Fluor, 24 h; series mostly up to 92.4 µM
# How it was run: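 Tox21 qHTS format; PXR-Luc HepG2, 2,000/well, charcoal-stripped FBS 5%. Cpd exposure 24hr. Read: CellTiter-Fluor fluorescence, multiplexed with luciferase.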
row,Structure (SMILES),Potency
1,Cc1c(C)c2c(c(C)c1OC(=O)CCC(=O)OCCO)CC[C@@](C)(CCC[C@H](C)CCC[C@H](C)CCCC(C)C)O2,inactive
2,CN1CC(=O)N2[C@H](c3ccc4c(c3)OCO4)c3[nH]c4ccccc4c3C[C@@H]2C1=O,inactive
3,COc1cc(Nc2c(C#N)cnc3cc(OCCCN4CCN(C)CC4)c(OC)cc23)c(Cl)cc1Cl,11.9 µM (active)
4,OC1(c2ccccc2)CCNCC1,inactive
5,CC(C)C[C@H](NC(=O)[C@H](CCc1ccccc1)NC(=O)CN1CCOCC1)C(=O)N[C@@H](Cc1ccccc1)C(=O)N[C@@H](CC(C)C)C(=O)[C@@]1(C)CO1,0.075 µM (active)
6,CO/N=C(/C(=O)N[C@@H]1C(=O)N2C(C(=O)O)=C(COC(N)=O)CS[C@H]12)c1ccco1,inactive
7,CC1(CN2CCC(n3c(=O)[nH]c4ccccc43)CC2)OCc2ccccc2-n2cccc21 (stereo not given),29.8 µM (active)
8,CCCCCCCCCI,inactive
9,O=C1NC(=O)c2cc([N+](=O)[O-])ccc21,inactive
10,CCOc1ccc(Cc2nccc3cc(OCC)c(OCC)cc23)cc1OCC,26.6 µM (active)
11,Cc1[nH]cnc1CN1CCc2c(c3ccccc3n2C)C1=O,inactive
12,O=C(O)c1cccc(-c2noc(-c3ccccc3F)n2)c1,inactive
13,C=C(C)[C@@H]1CCC2=CCC[C@@H](C)[C@]2(C)C1,inactive
14,Cc1cccc(O)c1N,inactive
15,Cc1ccccc1N=C(N)Nc1ccccc1C,inactive
16,O=[N+]([O-])c1cc(C2CCCCC2)c(O)c([N+](=O)[O-])c1,4.31 µM (active)
17,O[C@@H]1CO[C@H]2[C@@H]1OC[C@@H]2O,inactive
18,CCC(=O)OC,inactive
19,CC1CC(C)C(=O)C1=O (stereo not given),inactive
20,CC(C)(O)c1ccc(CNC(=O)c2cccnc2Oc2ccc3nonc3c2)cc1,inactive
21,NC1[C@H]2CN(c3nc4c(cc3F)c(=O)c(C(=O)O)cn4-c3ccc(F)cc3F)C[C@@H]12 (stereo not given in full),29.8 µM (active)
22,CC(=O)NC1(c2cccc(F)c2)CCN(CC[C@@]2(c3ccc(Cl)c(Cl)c3)CN(c3ccccc3)C(=O)CO2)CC1,34.5 µM (active)
23,O=c1cc(-c2ccccc2)oc2cc(O)cc(O)c12,54.5 µM (active)
24,O=C(OC(=O)c1ccccc1)c1ccccc1,inactive
25,CC=C(Cl)Cl,inactive
